Measured values as given in PubChem BioAssay (EPA / NIEHS).
Several values for one entry are separate records, joined by “and”; a condition that tells them apart may be missing. Equal values may be shown once. Records with an inconclusive call do not appear. Where a structure was tested more than once in an assay, its records may differ in their call. Activity calls are given as the source filed them. The calls were made as follows, unless noted: active = hit-call score of the fitted dose curve at least 0.9, where 1 is the maximum; inconclusive = response in the unintended direction; inactive = score below 0.9.

What was measured:
[1] = molecular target: Estrogen receptor (Homo sapiens) (UniProt P03372); test: CCTE_Deisenroth_AIME_384WELL_LUC_Active: CCTE's 384-well Estrogen Receptor Transactivation Assay with AIME metabolic competence (ERTA luciferase; metabolism positive), Deisenroth Lab (AID 2284030)
Summary of the method: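 Estrogenic luciferase signal in VM7Luc4E2 cells is measured at 24 hour, after chemicals have been preconditioned 2 hours with PB/BNF-induced rat hepatic S9 in alginate. Gain of signal is fitted relative to 17beta-estradiol, across 0.002 - 200 uM.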

[2] = CCTE_Deisenroth_AIME_384WELL_CTox_Active: Cytotoxicity Assessment (CTOX) in CCTE's 384-well Estrogen Receptor Transactivation Assay with AIME metabolic competence (metabolism positive), Deisenroth Lab (AID 2284037);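 also: chemicals first conditioned 2 h by alginate-bound induced rat liver S9 before cells; activity means signal loss indicating cell death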
Summary of the method: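 Cytotoxicity in VM7Luc4E2 breast cells, 24 hour, measured as protease-substrate fluorescence loss, after 2-hour metabolic conditioning with induced rat hepatic S9 in alginate microspheres. Concentrations 0.002 - 200 uM, 10 points, bidirectional fitting.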

[3] = molecular target: Estrogen receptor (Homo sapiens) (UniProt P03372); test: CCTE_Deisenroth_AIME_384WELL_LUC_Inactive: CCTE's 384-well Estrogen Receptor Transactivation Assay without AIME metabolic competence (ERTA luciferase; metabolism negative), Deisenroth Lab (AID 2284038);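 also: VM7Luc4E2 breast cells given medium preincubated 2 h with S9-free microspheres; hits raise estrogen receptor luciferase signal so potencies reflect agonists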
Summary of the method: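 Metabolism-negative mode: AIME lids stamped in alginate-water, no hepatic S9. 2 h chemical incubation → medium onto VM7Luc4E2 ERTA, 24 h. Readout luciferase luminescence; gain-of-signal fit vs 17beta-estradiol. Conc. 0.002 - 200 uM.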

[4] = molecular target: Estrogen receptor (Homo sapiens) (UniProt P03372); test: CCTE_Deisenroth_AIME_384WELL_LUC_Shift: CCTE's 384-well Estrogen Receptor Transactivation Assay with AIME metabolic competence data shift (ERTA luciferase; difference in metabolism positive and negative), Deisenroth Lab (AID 2284041; active = hit-call score of the fitted dose curve at least 0.9, where 1 is the maximum; inactive = score below 0.9;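 also: shift is response with S9 minus without S9 so positive means metabolism raised ER signal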)
Summary of the method: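 Test chemicals (0.002–200 uM, 10-point) were pre-incubated 2 h with alginate microspheres containing phenobarbital/beta-naphthoflavone-induced male Sprague Dawley rat liver S9 or water, then medium was transferred to VM7Luc4E2 cells for 24 h luciferase readout; shift = S9-positive minus S9-negative normalized response.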

[5] = CCTE_Deisenroth_AIME_384WELL_CTox_Inactive: Cytotoxicity Assessment (CTOX) in CCTE's 384-well Estrogen Receptor Transactivation Assay without AIME metabolic competence (metabolism negative), Deisenroth Lab (AID 2284039);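 also: cell viability via live-cell protease substrate cleaved to fluorescent probe; cells exposed 24 h to medium preincubated 2 h with alginate-water beads without S9; loss of fluorescence signal means loss of viability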
Summary of the method: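 Fluorescence from a live-cell protease substrate, read after 24 h in VM7Luc4E2 cells, indicated viability. Test medium came from a 2 h AIME step without hepatic S9 (alginate-water microspheres); concentrations spanned 0.002 - 200 uM, single technical replicate per run.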

[6] = CCTE_Shafer_MEA_dev_per_burst_spike_percent: CCTE's Neural Network Formation Assay for Percent of Spikes in a Burst, Shafer Lab (AID 2284032; active = hit-call score of the fitted dose curve at least 0.9, where 1 is the maximum; inactive = score below 0.9)
Summary of the method: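 Value is trapezoidal AUC over recordings on days 5, 7, 9 and 12 of the well-mean fraction of spikes falling in single-electrode bursts; rat cortical cultures exposed continuously from plating, treatment renewed DIV 5 and 9, fitted downward against DMSO.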

[7] = CCTE_Shafer_MEA_dev_active_electrodes_number: CCTE's Neural Network Formation Assay for Number of Active Electrodes, Shafer Lab (AID 2284040);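 also: potency for loss of active electrodes versus DMSO so lower counts are hits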
Summary of the method: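 Developing rat cortical networks on MEAs, exposed DIV 0–12. Value is the AUC of active-electrode counts (≥5 spikes/min) from days 5, 7, 9, 12, relative to DMSO.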

[8] = CCTE_Shafer_MEA_dev_burst_rate: CCTE's Neural Network Formation Assay for Burst Rate, Shafer Lab (AID 2284042; active = hit-call score of the fitted dose curve at least 0.9, where 1 is the maximum; inactive = score below 0.9)
Summary of the method: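 Developmental network assay measuring how 12-day exposure of rat cortical neuron cultures alters bursting on extracellular MEA recordings. Values are AUC of well-mean burst rate across four recording days, relative to DMSO vehicle.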

[9] = CCTE_Shafer_MEA_dev_bursting_electrodes_number: CCTE's Neural Network Formation Assay for Number of Bursting Electrodes, Shafer Lab (AID 2284043);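 also: potency is for loss of bursting electrodes relative to DMSO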
Summary of the method: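 Number of electrodes reaching ≥1 burst every 2 min was recorded at DIV 5, 7, 9 and 12 and collapsed as trapezoidal area under the curve. Cultures were rat cortical neurons on MEA plates, dosed continuously from plating with medium and treatment refreshed on DIV 5 and 9.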

[10] = CCTE_Shafer_MEA_dev_per_burst_interspike_interval: CCTE's Neural Network Formation Assay for Burst Interspike Interval, Shafer Lab (AID 2284044; active = hit-call score of the fitted dose curve at least 0.9, where 1 is the maximum; inactive = score below 0.9)
Summary of the method: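 Spontaneous activity of maturing rat cortical networks is recorded on DIV 5, 7, 9 and 12 under chronic compound exposure beginning at plating. Endpoint: burst interspike interval well-mean, collapsed into trapezoidal AUC and fitted in the negative direction relative to DMSO.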

[11] = CCTE_Shafer_MEA_dev_burst_duration_mean: CCTE's Neural Network Formation Assay for Mean Burst Duration, Shafer Lab (AID 2284045; active = hit-call score of the fitted dose curve at least 0.9, where 1 is the maximum; inactive = score below 0.9)
Summary of the method: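 Mean single-electrode burst duration (first to last spike), averaged over bursting electrodes per well, then integrated as area-under-curve across recordings at days 5, 7, 9 and 12. Rat cortical cultures on MEAs, compound present from plating, refreshed at feeds.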

[12] = CCTE_Shafer_MEA_dev_interburst_interval_mean: CCTE's Neural Network Formation Assay for Mean Interburst Interval, Shafer Lab (AID 2284046; active = hit-call score of the fitted dose curve at least 0.9, where 1 is the maximum; inactive = score below 0.9;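 also: well-mean interburst interval of bursting electrodes as AUC over four recording days; curve fitted for decrease in interburst interval relative to DMSO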)
Summary of the method: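 Network formation assay in primary rat cortical cultures, exposed from DIV 0 to 12. Mean interburst interval per well, integrated as AUC over four recordings.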

[13] = CCTE_Shafer_MEA_dev_network_spike_number: CCTE's Neural Network Formation Assay for Number of Network Spikes, Shafer Lab (AID 2284048; active = hit-call score of the fitted dose curve at least 0.9, where 1 is the maximum; inactive = score below 0.9;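 also: synchronized bursts across electrodes counted on days 5 7 9 12 and integrated as AUC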)
Summary of the method: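 Number of network spikes (coordinated firing across electrodes) recorded on days 5, 7, 9 and 12 and summarised as area under the curve. Rat cortical cultures on MEA, continuous compound exposure with full medium/treatment exchange at DIV 5 and 9.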

[14] = CCTE_Shafer_MEA_dev_network_spike_peak: CCTE's Neural Network Formation Assay for Mean Number of Electrodes in Network Spike, Shafer Lab (AID 2284049; active = hit-call score of the fitted dose curve at least 0.9, where 1 is the maximum; inactive = score below 0.9;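 also: fitted for loss of signal meaning fewer electrodes in network spikes than DMSO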)
Summary of the method: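 Rat cortical primary culture, 1.5 x 10^5 cells/well, 48-well MEA (16 electrodes/well). Dosing day 0 through DIV 12, full media/compound exchange DIV 5, 9. AxIS adaptive spike detection; AUC over days 5/7/9/12; loss-of-signal vs DMSO.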

[15] = CCTE_Shafer_MEA_dev_spike_duration_mean: CCTE's Neural Network Formation Assay for Mean Spike Duration, Shafer Lab (AID 2284051; active = hit-call score of the fitted dose curve at least 0.9, where 1 is the maximum; inactive = score below 0.9;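 also: mean network spike duration pooled as area under curve over DIV 5 to 12 recordings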;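 as to AC50: potency for a decrease in mean network spike duration versus DMSO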)
Summary of the method: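 With DMSO as baseline, loss of mean network spike duration was scored from extracellular recordings of rat cortical neurons on MEA plates. Exposure spanned plating to DIV 12; the four recording days were collapsed into one AUC value.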

[16] = CCTE_Shafer_MEA_dev_network_spike_duration_std: CCTE's Neural Network Formation Assay for Standard Deviation of Network Spike Duration, Shafer Lab (AID 2284052; active = hit-call score of the fitted dose curve at least 0.9, where 1 is the maximum; inactive = score below 0.9;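 also: hits are decreases in network spike duration SD versus DMSO vehicle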)
Summary of the method: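 Developing networks of rat cortical neurons were exposed over twelve days in vitro on 48-well MEA plates. Trapezoidal AUC of recordings (DIV 5–12) was analysed for signal loss relative to DMSO vehicle.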

[17] = CCTE_Shafer_MEA_dev_LDH: CCTE's Lactate Dehydrogenase Assay for Cytotoxicity in the Neural Network Formation Assay, Shafer Lab (AID 2284068);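 also: exposure for twelve days from plating with re-dosing on DIV 5 and 9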
Summary of the method: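 Developing rat cortical networks on MEA plates are exposed to compound for 12 days from plating. LDH activity is measured spectrophotometrically, with DMSO as baseline.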

Sequence of Estrogen receptor (Homo sapiens) (P03372 whole entry, looked up): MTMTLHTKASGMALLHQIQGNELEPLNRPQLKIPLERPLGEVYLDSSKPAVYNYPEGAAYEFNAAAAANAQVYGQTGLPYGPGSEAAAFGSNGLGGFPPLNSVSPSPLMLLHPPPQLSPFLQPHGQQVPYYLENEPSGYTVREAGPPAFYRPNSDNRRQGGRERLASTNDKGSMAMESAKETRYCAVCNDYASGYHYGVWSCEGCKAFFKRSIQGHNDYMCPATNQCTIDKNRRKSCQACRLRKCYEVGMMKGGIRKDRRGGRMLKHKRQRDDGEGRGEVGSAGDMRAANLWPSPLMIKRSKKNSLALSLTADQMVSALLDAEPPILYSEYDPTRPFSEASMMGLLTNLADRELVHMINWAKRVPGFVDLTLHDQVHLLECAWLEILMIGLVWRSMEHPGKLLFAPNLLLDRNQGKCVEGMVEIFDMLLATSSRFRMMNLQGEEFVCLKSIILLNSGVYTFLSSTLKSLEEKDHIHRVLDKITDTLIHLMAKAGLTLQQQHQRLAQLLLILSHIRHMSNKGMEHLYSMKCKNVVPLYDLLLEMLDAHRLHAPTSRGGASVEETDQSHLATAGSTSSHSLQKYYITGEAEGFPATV

Question: Which outcome [1] does the source give for Cc1ccc(N)cc1Cl here?
Answer: The outcome was “inactive”.

Question: What about the outcome [2] of the same compound?
Answer: Its outcome is “inactive”.

Question: What about the outcome [3] of the same compound?
Answer: Its outcome is “inactive”.

Question: And the outcome [4]?
Answer: The outcome was “inactive”.

Question: Which outcome [1] does the source give for COc1ccc(C=O)cc1 here?
Answer: Its outcome is “inactive”.

Question: What about the outcome [2] of the same compound?
Answer: Its outcome is “inactive”.

Question: What about the outcome [3] of the same compound?
Answer: Its outcome is “inactive”.

Question: And the outcome [5]?
Answer: The outcome was “inactive”.

Question: And the outcome [4]?
Answer: The outcome was “inactive”.

Question: Which outcome [1] does the source give for ClC(Cl)=C(Cl)C(Cl)=C(Cl)Cl here?
Answer: Its outcome is “inactive”.

Question: What about the outcome [2] of the same compound?
Answer: Its outcome is “inactive”.

Question: What about the outcome [3] of the same compound?
Answer: The outcome was “inactive”.

Question: And the outcome [5]?
Answer: The outcome was “inactive”.

Question: And the outcome [4]?
Answer: The outcome was “inactive”.

Question: Which outcome [1] does the source give for C=C(C)C#N here?
Answer: Its outcome is “inactive”.

Question: What about the outcome [2] of the same compound?
Answer: Its outcome is “inactive”.

Question: And the outcome [3]?
Answer: The outcome was “inactive”.

Question: What about the outcome [4] of the same compound?
Answer: Its outcome is “inactive”.

Question: With CNC as the compound, how does the outcome [1] read?
Answer: Its outcome is “inactive”.

Question: What about the outcome [2] of the same compound?
Answer: Its outcome is “inactive”.

Question: What about the outcome [3] of the same compound?
Answer: The outcome was “inactive”.

Question: What about the outcome [5] of the same compound?
Answer: Its outcome is “inactive”.

Question: And the outcome [4]?
Answer: Its outcome is “inactive”.

Question: With COP(=O)(OC)O/C(=C\Cl)c1cc(Cl)c(Cl)cc1Cl as the compound, how does the outcome [6] read?
Answer: Its outcome is “inactive”.

Question: And the AC50 [2]?
Answer: Its AC50 is 100 µM (active).

Question: What about the outcome [3] of the same compound?
Answer: Its outcome is “inactive”.

Question: And the AC50 [5]?
Answer: The AC50 was 100 µM (active).

Question: What about the AC50 [7] of the same compound?
Answer: The AC50 was 78.5 µM (active) and 51.5 µM (active).

Question: What about the outcome [4] of the same compound?
Answer: Its outcome is “inactive”.

Question: What about the outcome [8] of the same compound?
Answer: The outcome was “inactive”.

Question: And the AC50 [9]?
Answer: The AC50 was 79.3 µM (active) and 51.5 µM (active).

Question: And the outcome [10]?
Answer: The outcome was “inactive”.

Question: What about the outcome [11] of the same compound?
Answer: The outcome was “inactive”.

Question: What about the outcome [12] of the same compound?
Answer: Its outcome is “inactive”.

Question: And the outcome [13]?
Answer: Its outcome is “inactive”.

Question: And the AC50 [14]?
Answer: Its AC50 is 86.9 µM (active) and 12.5 µM (active).

Question: And the AC50 [15]?
Answer: The AC50 was 84.2 µM (active).

Question: What about the outcome [15] of the same compound?
Answer: The outcome was “inactive”.

Question: What about the outcome [16] of the same compound?
Answer: The outcome was “inactive”.

Question: And the AC50 [17]?
Answer: The AC50 was 50 µM (active) and 51.5 µM (active).

Question: Which outcome [1] does the source give for CCOC(=O)Nc1cccc(OC(=O)Nc2ccccc2)c1 here?
Answer: Its outcome is “inactive”.

Question: And the outcome [3]?
Answer: The outcome was “inactive”.

Question: And the outcome [4]?
Answer: The outcome was “inactive”.

Question: What does the source list for COP(=O)(OC)OC?
Answer: outcome [1]: inactive; outcome [3]: inactive; outcome [4]: inactive

Question: Which results are given for NNC(=S)NN?
Answer: outcome [1]: inactive; outcome [2]: inactive; outcome [3]: inactive; outcome [5]: inactive; outcome [4]: inactive

Question: With OCC(O)CCl (centres undefined) as the compound, how does the AC50 [1] read?
Answer: Its AC50 is 555 nM (active).

Question: And the outcome [2]?
Answer: Its outcome is “inactive”.

Question: What about the AC50 [3] of the same compound?
Answer: The AC50 was 124 nM (active).

Question: What about the AC50 [4] of the same compound?
Answer: The AC50 was 2.81 nM (active).

Question: For NC(=O)O, which outcome [1] is on record?
Answer: The outcome was “inactive”.

Question: What about the outcome [2] of the same compound?
Answer: Its outcome is “inactive”.

Question: What about the outcome [3] of the same compound?
Answer: Its outcome is “inactive”.

Question: What about the outcome [5] of the same compound?
Answer: The outcome was “inactive”.

Question: And the outcome [4]?
Answer: Its outcome is “inactive”.

Question: Which outcome [1] does the source give for O=C(NCO)NCO here?
Answer: Its outcome is “inactive”.

Question: And the outcome [2]?
Answer: Its outcome is “inactive”.

Question: And the outcome [3]?
Answer: The outcome was “inactive”.

Question: And the outcome [4]?
Answer: Its outcome is “inactive”.

Question: Which outcome [1] does the source give for CCCCCCCCSC(=O)Oc1cc(Cl)nnc1-c1ccccc1 here?
Answer: The outcome was “inactive”.

Question: And the outcome [2]?
Answer: The outcome was “inactive”.

Question: What about the outcome [3] of the same compound?
Answer: The outcome was “inactive”.

Question: What about the outcome [5] of the same compound?
Answer: The outcome was “inactive”.

Question: What about the outcome [4] of the same compound?
Answer: Its outcome is “inactive”.
